Laboratory results taken from PubChem BioAssay AID1159580 (chemical genetic matrix, 2015).
Several values for one entry are separate records, joined by “and”; a condition that tells them apart may be missing. Equal values may be shown once. About 2,000 (36%) of roughly 5,500 compounds were called active. Another 18% or so got no clear call; they are omitted. This is one part of the list. A number with no mark means an inactive call. Cut-off read from the data, not from the text of the source: active = normalized growth mostly below about 0.91 (no sharp cut-off); inconclusive = no clear call, values can overlap the other calls; inactive = mostly above about 0.92.

Test: chemical genetic growth profiling, strain panel (AID 1159580);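 note: tested at 20 µM; growth read once vehicle control cultures reached saturation at 30 °C; 1 = growth at the plate median or of vehicle wells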
Conditions: S. cerevisiae deletion strains, growth OD

Structure (SMILES): COc1cc2occc2c2oc(=O)ccc12
- normalized growth (locus YAL021C, strain ccr4, stronger effect = lower value): 1.01
- normalized growth (locus YAL026C, strain drs2, stronger effect = lower value): 0.984
- normalized growth (locus YAL030W, strain snc1, stronger effect = lower value): 1.01
- normalized growth (locus YBL061C, strain skt5, stronger effect = lower value): 0.992
- normalized growth (locus YBR009C, strain hhf1, stronger effect = lower value): 0.982
- normalized growth (locus YBR021W, strain FUR4, stronger effect = lower value): 0.965
- normalized growth (locus YBR023C, strain chs3, stronger effect = lower value): 1
- normalized growth (locus YBR171W, strain sec66, stronger effect = lower value): 1.02
- normalized growth (locus YBR229C, strain ROT2, stronger effect = lower value): 0.949
- normalized growth (locus YBR231C, strain swc5, stronger effect = lower value): 0.962
- normalized growth (locus YBR279W, strain paf1, stronger effect = lower value): 1.01
- normalized growth (locus YCL011C, strain gbp2, stronger effect = lower value): 1.01
- normalized growth (locus YCL016C, strain dcc1, stronger effect = lower value): 0.972
- normalized growth (locus YCL029C, strain bik1, stronger effect = lower value): 0.931
- normalized growth (locus YCL069W, strain vba3, stronger effect = lower value): 1.03
- normalized growth (locus YCR088W, strain abp1, stronger effect = lower value): 1.02
- normalized growth (locus YDL005C, strain med2, stronger effect = lower value): 1.01
- normalized growth (locus YDL035C, strain GPR1, stronger effect = lower value): 0.92
- normalized growth (locus YDL040C, strain nat1, stronger effect = lower value): 1.02
- normalized growth (locus YDL074C, strain BRE1, stronger effect = lower value): 0.842
- normalized growth (locus YDL101C, strain DUN1, stronger effect = lower value): 0.939
- normalized growth (locus YDL185W, strain tfp1, stronger effect = lower value): 0.936
- normalized growth (locus YDL192W, strain arf1, stronger effect = lower value): 0.887 (active)
- normalized growth (locus YDR001C, strain nth1, stronger effect = lower value): 1.01
- normalized growth (locus YDR069C, strain doa4, stronger effect = lower value): 0.98
- normalized growth (locus YDR101C, strain arx1, stronger effect = lower value): 0.897 (active)
- normalized growth (locus YDR137W, strain rgp1, stronger effect = lower value): 1.06
- normalized growth (locus YDR159W, strain sac3, stronger effect = lower value): 1.01
- normalized growth (locus YDR162C, strain NBP2, stronger effect = lower value): 0.873
- normalized growth (locus YDR195W, strain ref2): 1.29 [resistant] (active)
- normalized growth (locus YDR297W, strain sur2, stronger effect = lower value): 0.998
- normalized growth (locus YDR318W, strain mcm21, stronger effect = lower value): 0.948
- normalized growth (locus YDR334W, strain swr1, stronger effect = lower value): 0.969
- normalized growth (locus YDR335W, strain msn5, stronger effect = lower value): 0.968
- normalized growth (locus YDR388W, stronger effect = lower value): 0.979
- normalized growth (locus YDR392W, strain spt3, stronger effect = lower value): 0.792
- normalized growth (locus YDR502C, strain sam2, stronger effect = lower value): 0.984
- normalized growth (locus YEL003W, strain gim4, stronger effect = lower value): 0.985
- normalized growth (locus YEL037C, strain rad23, stronger effect = lower value): 1
- normalized growth (locus YEL061C, strain CIN8 (second series), stronger effect = lower value): 1
- normalized growth (locus YER015W, strain faa2, stronger effect = lower value): 1
- normalized growth (locus YER016W, strain bim1, stronger effect = lower value): 1.02
- normalized growth (locus YER110C, stronger effect = lower value): 0.936
- normalized growth (locus YER111C, strain swi4, stronger effect = lower value): 1.02
- normalized growth (locus YER155C, strain BEM2 (second series), stronger effect = lower value): 0.821 (active)
- normalized growth (locus YER155C, strain BEM2, stronger effect = lower value): 0.992
- normalized growth (locus YER167W, strain BCK2, stronger effect = lower value): 0.967
- normalized growth (locus YFR010W, strain ubp6, stronger effect = lower value): 0.957
- normalized growth (locus YGL078C, strain dbp3, stronger effect = lower value): 1.02
- normalized growth (locus YGL086W, strain mad1, stronger effect = lower value): 0.964
- normalized growth (locus YGL167C, strain pmr1, stronger effect = lower value): 1.02
- normalized growth (locus YGL173C, strain kem1, stronger effect = lower value): 1.01
- normalized growth (locus YGL227W, strain vid30, stronger effect = lower value): 1.03
- normalized growth (locus YGL240W, strain doc1, stronger effect = lower value): 0.92
- normalized growth (locus YGL248W, strain PDE1, stronger effect = lower value): 0.964
- normalized growth (locus YGL253W, strain hxk2, stronger effect = lower value): 1.01
- normalized growth (locus YGR078C, strain PAC10, stronger effect = lower value): 0.95
- normalized growth (locus YGR135W, strain pre9, stronger effect = lower value): 0.99
- normalized growth (locus YGR252W, strain gcn5, stronger effect = lower value): 0.865
- normalized growth (locus YHR013C, strain ard1, stronger effect = lower value): 1.08
- normalized growth (locus YHR027C, strain rpn1, stronger effect = lower value): 0.998
- normalized growth (locus YHR030C, strain SLT2, stronger effect = lower value): 0.982 and 0.967
- normalized growth (locus YHR079C, strain IRE1 (second series), stronger effect = lower value): 0.984
- normalized growth (locus YHR079C, strain IRE1, stronger effect = lower value): 0.958
- normalized growth (locus YHR094C, strain hxt1, stronger effect = lower value): 0.975
- normalized growth (locus YHR129C, strain ARP1, stronger effect = lower value): 0.98
- normalized growth (locus YHR142W, strain chs7, stronger effect = lower value): 0.961
- normalized growth (locus YHR200W, strain rpn10, stronger effect = lower value): 0.93
- normalized growth (locus YIL066C, strain RNR3, stronger effect = lower value): 0.925
- normalized growth (locus YIL073C, strain SPO22, stronger effect = lower value): 0.944
- normalized growth (locus YIL125W, strain kgd1, stronger effect = lower value): 0.99
- normalized growth (locus YIR030C, strain dcg1, stronger effect = lower value): 0.979
- normalized growth (locus YJL092W, strain hpr5, stronger effect = lower value): 1.02
- normalized growth (locus YJL095W, strain BCK1 (second series), stronger effect = lower value): 0.998
- normalized growth (locus YJL095W, strain BCK1, stronger effect = lower value): 0.942 and 0.974
- normalized growth (locus YJL115W, strain asf1, stronger effect = lower value): 0.991
- normalized growth (locus YJL129C, strain trk1, stronger effect = lower value): 1.17 [resistant] (active)
- normalized growth (locus YJL134W, strain LCB3, stronger effect = lower value): 0.967
- normalized growth (locus YJL154C, strain vps35, stronger effect = lower value): 1.02
- normalized growth (locus YJL164C, strain tpk1, stronger effect = lower value): 0.983
- normalized growth (locus YJL166W, strain qcr8, stronger effect = lower value): 1.02
- normalized growth (locus YJL168C, strain set2, stronger effect = lower value): 0.976
- normalized growth (locus YJL187C, strain SWE1 (second series), stronger effect = lower value): 0.968
- normalized growth (locus YJL187C, strain SWE1, stronger effect = lower value): 1.02
- normalized growth (locus YJR066W, strain TOR1, stronger effect = lower value): 0.917
- normalized growth (locus YKL009W, strain mrt4, stronger effect = lower value): 0.944
- normalized growth (locus YKL068W, stronger effect = lower value): 1
- normalized growth (locus YKL085W, strain MDH1 (second series), stronger effect = lower value): 0.991
- normalized growth (locus YKL085W, strain MDH1, stronger effect = lower value): 0.991
- normalized growth (locus YKL160W, strain elf1, stronger effect = lower value): 1.01
- normalized growth (locus YKL190W, strain CNB1, stronger effect = lower value): 0.985
- normalized growth (locus YKR001C, strain vps1, stronger effect = lower value): 0.877 (active)
- normalized growth (locus YKR026C, strain gcn3, stronger effect = lower value): 1.03
- normalized growth (locus YKR091W, strain srl3, stronger effect = lower value): 1.02
- normalized growth (locus YLL001W, strain dnm1, stronger effect = lower value): 1
- normalized growth (locus YLL026W, stronger effect = lower value): 1.02
- normalized growth (locus YLL041C, strain sdh2, stronger effect = lower value): 1
- normalized growth (locus YLR027C, strain aat2, stronger effect = lower value): 1.01
- normalized growth (locus YLR039C, strain RIC1, stronger effect = lower value): 1
- normalized growth (locus YLR058C, strain SHM2, stronger effect = lower value): 0.976
- normalized growth (locus YLR102C, strain apc9, stronger effect = lower value): 0.985
- normalized growth (locus YLR113W, strain HOG1, stronger effect = lower value): 1
- normalized growth (locus YLR221C, strain rsa3, stronger effect = lower value): 1.02
- normalized growth (locus YLR258W, strain gsy2, stronger effect = lower value): 1.03
- normalized growth (locus YLR262C, strain YPT6 (second series), stronger effect = lower value): 1.02
- normalized growth (locus YLR262C, strain YPT6, stronger effect = lower value): 1.06
- normalized growth (locus YLR268W, strain sec22, stronger effect = lower value): 0.887
- normalized growth (locus YLR320W, strain mms22, stronger effect = lower value): 0.857 (active)
- normalized growth (locus YLR342W, strain FKS1 (second series), stronger effect = lower value): 0.944
- normalized growth (locus YLR342W, strain FKS1, stronger effect = lower value): 1.02
- normalized growth (locus YLR357W, strain rsc2, stronger effect = lower value): 1.16 [resistant] (active)
- normalized growth (locus YLR370C, strain arc18, stronger effect = lower value): 1.03
- normalized growth (locus YLR371W, strain rom2, stronger effect = lower value): 0.861 (active)
- normalized growth (locus YLR384C, strain iki3, stronger effect = lower value): 1.01
- normalized growth (locus YLR418C, strain cdc73, stronger effect = lower value): 0.914
- normalized growth (locus YML016C, strain PPZ1, stronger effect = lower value): 0.956
- normalized growth (locus YML032C, strain rad52, stronger effect = lower value): 0.836 (active)
- normalized growth (locus YML120C, strain ndi1, stronger effect = lower value): 1.04
- normalized growth (locus YML124C, strain tub3, stronger effect = lower value): 0.982
- normalized growth (locus YMR058W, strain fet3, stronger effect = lower value): 0.988
- normalized growth (locus YMR078C, strain ctf18, stronger effect = lower value): 0.967
- normalized growth (locus YMR125W, strain sto1, stronger effect = lower value): 1.02
- normalized growth (locus YMR129W, stronger effect = lower value): 1.04
- normalized growth (locus YMR205C, strain PFK2, stronger effect = lower value): 1.03
- normalized growth (locus YMR223W, strain ubp8, stronger effect = lower value): 0.957
- normalized growth (locus YMR231W, strain pep5, stronger effect = lower value): 1.01
- normalized growth (locus YMR307W, strain GAS1, stronger effect = lower value): 0.932
- normalized growth (locus YNL067W, strain RPL9B, stronger effect = lower value): 0.99
- normalized growth (locus YNL071W, strain lat1, stronger effect = lower value): 1
- normalized growth (locus YNL183C, strain NPR1, stronger effect = lower value): 0.935
- normalized growth (locus YNL209W, strain ssb2, stronger effect = lower value): 0.995
- normalized growth (locus YNL233W, strain BNI4, stronger effect = lower value): 0.942
- normalized growth (locus YNL248C, strain rpa49, stronger effect = lower value): 0.681 (active)
- normalized growth (locus YNL250W, strain rad50, stronger effect = lower value): 0.936
- normalized growth (locus YNL271C, strain bni1, stronger effect = lower value): 0.97
- normalized growth (locus YNL298W, strain CLA4, stronger effect = lower value): 0.915
- normalized growth (locus YNL307C, strain MCK1, stronger effect = lower value): 0.959
- normalized growth (locus YNL322C, strain KRE1 (second series), stronger effect = lower value): 0.998
- normalized growth (locus YNL322C, strain KRE1, stronger effect = lower value): 0.99
- normalized growth (locus YNR049C, strain mso1, stronger effect = lower value): 1.03
- normalized growth (locus YNR052C, strain pop2, stronger effect = lower value): 0.988
- normalized growth (locus YOL012C, strain htz1): 0.958
- normalized growth (locus YOL147C, strain pex11, stronger effect = lower value): 0.952
- normalized growth (locus YOR001W, strain rrp6, stronger effect = lower value): 0.985
- normalized growth (locus YOR061W, strain CKA2, stronger effect = lower value): 0.939
- normalized growth (locus YOR069W, strain VPS5, stronger effect = lower value): 0.984
- normalized growth (locus YOR070C, strain gyp1, stronger effect = lower value): 0.995
- normalized growth (locus YOR080W, strain dia2, stronger effect = lower value): 1.01
- normalized growth (locus YOR083W, strain WHI5, stronger effect = lower value): 0.955
- normalized growth (locus YOR106W, strain vam3, stronger effect = lower value): 0.987
- normalized growth (locus YOR136W, strain idh2, stronger effect = lower value): 0.957
- normalized growth (locus YOR144C, strain elg1, stronger effect = lower value): 0.95
- normalized growth (locus YOR184W, strain ser1, stronger effect = lower value): 0.836 (active)
- normalized growth (locus YOR231W, strain MKK1, stronger effect = lower value): 0.983
- normalized growth (locus YOR265W, strain rbl2, stronger effect = lower value): 0.996
- normalized growth (locus YOR270C, strain vph1, stronger effect = lower value): 0.934
- normalized growth (locus YOR290C, strain snf2, stronger effect = lower value): 0.963
- normalized growth (locus YOR316C, strain cot1, stronger effect = lower value): 0.99
- normalized growth (locus YPL051W, strain arl3, stronger effect = lower value): 0.992
- normalized growth (locus YPL078C, strain atp4, stronger effect = lower value): 0.987
- normalized growth (locus YPL106C, strain sse1, stronger effect = lower value): 0.921
- normalized growth (locus YPL240C, strain hsp82, stronger effect = lower value): 1.01
- normalized growth (locus YPL256C, strain CLN2, stronger effect = lower value): 1.03
- normalized growth (locus YPR119W, strain clb2, stronger effect = lower value): 0.992
- normalized growth (locus YPR141C, strain kar3, stronger effect = lower value): 1
- normalized growth (locus YPR163C, strain tif3, stronger effect = lower value): 0.911 (active)
- normalized growth (locus YPR167C, strain met16, stronger effect = lower value): 0.995
- normalized growth (strain wtn01, stronger effect = lower value): 0.902
